Laboratory results: PubChem BioAssay (EPA / NIEHS)
Calls of active or inactive are those of the source. Rule for the calls: active = hit-call score of the fitted dose curve at least 0.9, where 1 is the maximum; inactive = score below 0.9.

Read-out: solute carrier (SLCO1B1), SLCO1B1 (gene 10599)
Experiment: LTEA_HepaRG_SLCO1B1: Life Technologies and Expression Analysis (LTEA) Assay for solute carrier (SLCO1B1) using HepaRG (AID 2283530)
Conditions: mRNA level, 48 h; actives raise or lower the signal
Experimental: LTEA_HepaRG is a cell based, multiplexed-readout assay that uses HepaRG, a human liver cell line, with measurements taken at 48 hours after chemical dosing on a 96-well plate.LTEA_HepaRG_SLCO1B1 is one of 102 assay component(s) measured in the LTEA HepaRG cell culture assay. It is a marker of NR mediated transport.Data from the assay component LTEA_HepaRG_SLCO1B1 was analyzed into 1 endpoint. This assay endpoint, LTEA_HepaRG_SLCO1B1, was analyzed with bidirectional fitting relative to DMSO as the negative control and baseline of activity. Using a type of inducible reporter, measures of mRNA induction for gain or loss-of-signal activity can be used to understand regulation of transcription factor activity. To generalize the intended target to other relatable targets, this assay endpoint is annotated to the transporter intended target family, where the subfamily is organic anion transporter.
A total of 1060 chemcials from the ToxCast library were tested in eight-point concentration-response experiments. Cell culture and cytotoxicity assays were conducted at Thermo Fisher Scientific's Custom Services facility (Madison, WI). A single lot of human HepaRG cells (Thermo Fisher Scientific, Frederick, MD) was used for the cell culture experiments. 96-well format collagen type I coated plates of human HepaRG cells were prepared using established methods. Briefly, cryopreserved HepaRG cells were thawed, plated at a density of approximately 100,000 cells/well in HepaRG Thaw, Plate, and General Purpose media (HPRG770, Thermo Fisher Scientific), and incubated for 48 hours. 0.5% DMSO was selected as vehicle control to balance the requisite need of DMSO in HepaRG cultures to maintain differentiation (for example, baseline metabolism, proportions of hepatocytes vs. cholangiocytes), while enabling further hepatic receptor pathway activation (for example, PXR and CAR) in response to chemical exposure. 48 hours after plating, the culture medium was replaced with HepaRG Serum-Free Incudtion Media. Cells were exposed to each test chemical in duplicate and maintained in CO2 incubators for another 48 hours. Chemical plates were thawed to room temperature and 200x concentrations of treatment groups were prepared. 8-point conentration-reponse curves were made with the highest exposure at 100 uM, followed by half-log dilutions, all in 0.5% DMSO. Each test plate contained variouse controls, induction positive controls (1mM phenobarbital), cytotoxicity positive controls ([…] aflatoxin B1), vehicle controls (0.5% DMSO), and total lysis controls (0.5% DMSO). Cell morphology images were taken using an Essen IncuCyte FLR automated microscope, with six 96-well plates imaged in about 24 minutes. Images were captured and exported and JPEG files. Spent culture media was transfered to black-well plates for the LDH assay, and remaining media was sorted at -80 C for later use. Cells were treated with RLT buffer and frozen until shipped for gene expression analysis. Total RNA was isolated from the cell suspension in 75 uL of Buffer RLT (Qiagen, Germantown, MD 20874) by Quintiles/Expression Analysis (Durham, NC) using a custom isolation procedure. Total RNA from each plate well was transferred to a preamplification plate. Fluidigm's 96.96 Dynamic ArrayTM (Fluidigm, Amsterdam, the Netherlands) technology was used for gene expression analyses by quantitative reverse transcription polymerase chain reaction (qRT-PCR, performed by Quintiles/Expression Analysis, Durham, NC)89. Standard TaqManTM Assays (Applied Biosystems/ThermoFisher Scientific, Foster City, CA) were used to assess the expression of 93 genes selected based on their selectivity and sensitivity to important hepatic receptors known to be modulated by environmental chemicals; importance in human hepatocyte functionality; and hepatotoxicity. […]

SMILES	AC50	outcome
O=C(CCCN1CCC(O)(c2ccc(Cl)cc2)CC1)c1ccc(F)cc1	82.6 µM (active)	
CN(C)CCOC(c1ccccc1)c1ccccc1		inactive
CCCCCCCCCCCCCCC		inactive
Cc1[nH]nc2c1N=C(c1ccccc1Cl)c1cc([N+](=O)[O-])ccc1N2	7.93 µM (active)	
CCCCC=O		inactive
OCC(CO)(CBr)CBr		inactive
CCCCc1oc2ccccc2c1C(=O)c1cc(I)c(OCCN(CC)CC)c(I)c1	67.7 µM (active)	
CN(Cc1cnc2nc(N)nc(N)c2n1)c1ccc(C(=O)N[C@@H](CCC(=O)O)C(=O)O)cc1		inactive
O=C1NS(=O)(=O)c2ccccc21		inactive
O=C(c1ccccc1)c1ccccc1		inactive
N=C(N)c1ccc(OCCCCCOc2ccc(C(=N)N)cc2)cc1	3.57 µM (active)	
CC(=O)Nc1ccc(O)cc1		inactive
CS(=O)(=O)c1ccc([C@@H](CC2CCCC2)C(=O)Nc2cnccn2)cc1Cl	84 µM (active)	
CCCCC(CC)C(=O)O (stereo not given)		inactive
CCC(C)c1ccccc1O (stereo not given)		inactive
